Data: PubChem BioAssay AID651923 (Vanderbilt Specialized Chemistry Center, 2012)
Calls of active or inactive are those of the source. The rule behind the calls is not given here.

Target: Muscarinic acetylcholine receptor M1 (Homo sapiens) (UniProt P11229)
Experiment: ACh response enhancement at human M1 – CHO cells, selectivity assay for M5 PAM project (AID 651923)
Details: CHO-K1 M1, calcium flux Fluo-4, ACh EC20 potentiation; series mostly up to 30 µM

Muscarinic acetylcholine receptor M1 (Homo sapiens), sequence (P11229 whole entry, looked up): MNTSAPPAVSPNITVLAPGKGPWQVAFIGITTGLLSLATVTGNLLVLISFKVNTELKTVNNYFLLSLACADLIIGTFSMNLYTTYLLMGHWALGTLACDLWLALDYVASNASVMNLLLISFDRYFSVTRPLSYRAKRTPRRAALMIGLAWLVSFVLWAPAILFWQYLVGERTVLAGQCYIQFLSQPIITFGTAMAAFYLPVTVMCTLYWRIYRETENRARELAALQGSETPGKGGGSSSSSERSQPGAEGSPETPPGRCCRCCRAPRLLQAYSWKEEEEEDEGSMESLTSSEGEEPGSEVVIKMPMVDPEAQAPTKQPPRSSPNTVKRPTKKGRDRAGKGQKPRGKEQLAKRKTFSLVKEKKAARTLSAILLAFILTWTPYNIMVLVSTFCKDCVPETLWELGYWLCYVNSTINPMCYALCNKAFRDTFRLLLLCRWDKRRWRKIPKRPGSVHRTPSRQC

Which outcome does the source give for `O=C1C(=O)N(CCOc2ccccc2)c2ccc(OC(F)(F)F)cc21` here?
Its outcome is “inactive”.
